# TDP1 cell CPT: qHTS for Inhibitors of human tyrosyl-DNA phosphodiesterase 1 (TDP1): qHTS in cells in presence of CPT; chicken DT40 Tdp1-/-;hTDP1 cells + 20 nM CPT, ATP luminescence, 48 h; actives 12% (n = 420,000); Potency, µM (highest dose often 46.2 µM), for the others: at the highest dose activity change, negative = growth inhibition, usual class: inhibitors; note: potency is the fitted concentration of half-maximal effect; nearly all actives have a fitted effect of over 55% in size
#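 Chicken DT40 Tdp1-/- cells stably complemented with human TDP1 were seeded at 400 cells/well in medium containing 20 nM camptothecin, exposed to pin-transferred compounds, and grown at 37 °C for at least 48 hr. Viability was read as ATP luminescence.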
# IL-1B inflam inh: qHTS for Inhibitors of Inflammasome Signaling: IL-1-beta AlphaLISA Primary Screen | THP-1 LPS/ATP IL-1B secretion, AlphaLISA, 16 h; stronger effect = lower value | activity change, % at 57.5 µM | actives 4.7% (n = 360,000); in the data active = activity change below about -50%; inconclusive = mostly about -30% to -49%
#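 Secreted IL-1B measured by AlphaLISA bead assay after 16 h compound exposure of THP-1 cells; compounds (final up to 57.5 uM) added 1 h before LPS (250 ng/mL) and ATP (1.25 mM) stimulation; lower signal means less secretion.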
# Gal4-VP16 FLuc: VP16 counterscreen qHTS for inhibitors of ROR gamma transcriptional activity; Potency, µM (top dose mostly 53.6 µM), without a hit: at the top dose activity, negative = inhibition, most hits filed as inhibitors; actives 3.5% (n = 310,000); Drosophila S2 Gal4-VP16 UAS-luciferase, luminescence, 20 h;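 note: Gal4-VP16 expression switched on by copper sulfate through the metallothionein promoter; potency is the fitted concentration of half-maximal effect; nearly all actives have a fitted effect of over 50% in size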
# RORg inh: qHTS for inhibitors of ROR gamma transcriptional activity; Drosophila S2 Gal4-RORgamma UAS-luciferase reporter, 20 h; AID 2551, 2010; Potency, µM (top dose mostly 53.6 µM), without a hit: at the highest dose activity change, negative = inhibition, hits mostly inhibitors; Nuclear receptor ROR-gamma (Mus musculus), P51450; actives 5.4% (n = 310,000); note: potency is the fitted concentration of half-maximal effect; nearly all actives have a fitted effect of over 60% in size
# Target sequence (P51450 whole entry, looked up, the tested form may be a part): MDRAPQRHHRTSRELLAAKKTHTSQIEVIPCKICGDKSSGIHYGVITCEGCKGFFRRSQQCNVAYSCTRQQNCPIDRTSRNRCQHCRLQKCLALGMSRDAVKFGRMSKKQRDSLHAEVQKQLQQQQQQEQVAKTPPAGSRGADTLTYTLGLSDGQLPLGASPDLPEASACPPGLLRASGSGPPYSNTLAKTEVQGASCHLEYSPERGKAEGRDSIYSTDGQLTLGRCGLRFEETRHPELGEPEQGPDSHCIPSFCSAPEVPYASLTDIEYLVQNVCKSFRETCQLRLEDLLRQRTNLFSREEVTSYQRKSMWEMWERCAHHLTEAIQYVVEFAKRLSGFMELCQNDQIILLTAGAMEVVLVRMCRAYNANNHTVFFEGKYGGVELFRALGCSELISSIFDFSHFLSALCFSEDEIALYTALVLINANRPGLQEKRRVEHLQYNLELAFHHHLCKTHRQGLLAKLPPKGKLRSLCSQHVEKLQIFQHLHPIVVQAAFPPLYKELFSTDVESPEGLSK
#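 In this cell-based reporter format, copper sulfate (700 uM final) drives Gal4–ROR gamma fusion expression from a metallothionein promoter in Drosophila Schneider cells; compounds preincubated 1 hr, reporter read after 20 hr at ambient temperature.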
# DT40 TDP1 no CPT: qHTS for Inhibitors of human tyrosyl-DNA phosphodiesterase 1 (TDP1): qHTS in cells in absence of CPT; DT40 Tdp1-/- hTDP1 cells, no CPT, ATP luminescence, 48 h; Potency, µM (series often up to 46.2 µM), without a hit: top-dose activity change, negative = growth inhibition, most hits filed as inhibitors; actives 15% (n = 420,000); note: potency is the fitted concentration of half-maximal effect; nearly all actives have a fitted effect of over 55% in size
#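 Cells were dispensed at 400 per well, compounds added by pin tool, plates incubated ≥48 hr at 37 °C, then CellTiter-Glo added for 30 min at room temperature before luminescence reading. Line: DT40 Tdp1-/- complemented with hTDP1; camptothecin omitted.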
# LDHA inh: qHTS assay for inhibitors of human lactate dehydrogenase; L-lactate dehydrogenase A chain (Homo sapiens), P00338; purified LDHA, NADH/diaphorase-resazurin fluorescence; stronger effect = lower value; activity change, % (values are at about 110 or 230 µM); actives 0.15% (n = 480,000); in the data active = activity change below about -30%; inconclusive = mostly about -25% to -30%;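 note: plate controls were DMSO wells for no effect and wells without enzyme for full effect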
#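 Human LDH5 (2 nM) was incubated with 0.06 mM NADH and 0.2 mM pyruvate for 5 min at room temperature in Tris pH 7.4. Remaining NADH was coupled through diaphorase/resazurin, and resorufin fluorescence was read at 0 and 20 min.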
# An asterisk follows results filed as active; i = inactive; ? = inconclusive; nt = no result shown; ! = a repeat was not active; [ ] = dose if it differs, or a comment. In the library only some 18% were active in any assay of this set; here they are far more common. Unless noted, calls come from the whole dose curve; as a rule, active = well fitted curve in the direction sought with a large enough effect; inconclusive = small, poorly fitted or top-dose-only effect, or another doubt; inactive = no such curve, though single readings can be large; an effect the other way counts as inactive or inconclusive. Unless noted, % is set by controls: 0 for no effect and ±100 for the full control effect.
SMILES,TDP1 cell CPT,IL-1B inflam inh,Gal4-VP16 FLuc,RORg inh,DT40 TDP1 no CPT,LDHA inh
COc1cccc(CNc2ncnc3cc(Cl)ccc23)c1,?,-2.0,5.5%[10 µM],?,?,-4.0
O=C1c2ccccc2-c2cccc(C(=O)N3CCCCC3)c21,-5.6%,-18.8,8.9%,-3.7%,-8.7%,-5.5
CS(=O)(=O)N1CCC(C(=O)Nc2ccccc2Sc2ccccc2)CC1,-7.2%,-2.7,5.62µM*,?,-19.2%,-6.5
CC(=O)c1cccc(NC(=O)c2noc3c2CCc2ccccc2-3)c1,5.4%,-5.4,2.24µM*,0.708µM*,-28.2%,-4.0
CCCOc1ccc(-c2nc(C#N)c(N3CCN(Cc4ccccc4)CC3)o2)cc1,nt,nt,nt,nt,nt,-18.7
Cc1ccc(C2c3[nH]c4ccccc4c3CCN2C(=O)c2ccc(N(C)C)cc2)cc1 (stereo not drawn),20.6µM*,nt,nt,nt,20.6µM*,-1.3
CCN(CC)CCCNC(=O)CSc1c2c(nc3cc(Cl)ccc13)CCCC2,8.2µM*,0.0,-11.0%,11.2%,5.8µM*,-8.7
CCc1nc(Nc2ccccc2O)c2oc3ccccc3c2n1,-0.7%,-0.4,8.2%,-12.3%,-23.1%,-5.0
O=C(COc1ccc(Cl)c(Cl)c1)Nc1ccc2[nH]ncc2c1,nt,nt,nt,nt,nt,5.0
CCc1ccc(C2C3=C(CC(C)(C)CC3=O)OC3=C2C(=O)CC(C)(C)C3)cc1,?,-13.7,-6.2%,-18.2%,23.1µM*,-3.7
O=C(CSc1nc(-c2cccs2)cc(C(F)(F)F)n1)NCc1ccccc1,?,-3.3,5.7%,-31.2%,23.1µM*,-6.7
COc1cc(NC(=O)C2c3ccccc3Oc3ccccc32)c(OC)cc1Cl,nt,nt,nt,nt,nt,3.8
CCOc1ccc2noc3c2c1C(=O)c1ccccc1-3,5.9%,9.1,-18.4%,-33.1%,-7.9%,-1.3
O=C(NCC(=O)N1CCc2ccccc2C1)C1CCC(CNS(=O)(=O)c2ccc(F)cc2)CC1 (stereo not drawn),nt,nt,nt,nt,nt,-0.7
O=C(CSc1nc(Cl)nc2nc[nH]c12)NCCc1ccc(Cl)cc1Cl,nt,nt,nt,nt,nt,19.6
COc1ccc(C(=O)Nc2ccc3oc(-c4cccc(I)c4)nc3c2)cc1,nt,nt,nt,nt,nt,14.0
COc1ccc(C(=O)N2CCc3c(sc4ncnc(N)c34)C2)cc1OC,nt,nt,nt,nt,nt,-1.2
COc1ccccc1CNC(=O)Cn1ccc2ccc(Cl)cc21,nt,nt,nt,nt,nt,1.8
CC1CCCN(C(=S)SCC(=O)c2cc(Br)cc(Br)c2O)C1 (stereo not drawn),4.11µM*,11.6,7.0%,?,2.91µM*,13.7
Cn1c(=O)[nH]c(=O)c2[nH]c(CN3CCN(c4ccccc4F)CC3)nc21,nt,nt,nt,nt,nt,9.1
O=C([O-])c1cc(-c2ccccc2)cc(-c2ccccc2)[n+]1CCc1ccc(Cl)cc1,4.61µM*,?,nt,nt,6.51µM*,-2.9
O=C(NCCCOCC1CC1)c1cc(=O)[nH]c2ccccc12,nt,nt,nt,nt,nt,-15.3
CC(C)(C)c1ccc(Cn2c(=O)cnc3ccccc32)cc1,16.4µM*,29.7,?,22.4µM*,16.4µM*,5.8
CC1=CC(=O)C(C(C)C)=CC1=NC(=O)c1ccc(C)cc1,2.31µM*,14.9,-9.2%,-14.5%,2.06µM*,15.9
CC1OC(CC(=O)O)CC2=C1C(=O)c1c(O)cccc1C2=O (stereo not drawn),0.103µM*,-98.2*,nt,nt,0.0651µM*,45.5
SMILES,TDP1 cell CPT,IL-1B inflam inh,Gal4-VP16 FLuc,RORg inh,DT40 TDP1 no CPT,LDHA inh
CCCOc1ccc(CC2C(=O)Nc3ccc(Br)cc32)cc1 (stereo not drawn),?,nt,nt,nt,18.4µM*,0.4
CCC(=O)N1CCC1(C)C(=O)Nc1cccc(OC)c1 (stereo not drawn),-8.2%,11.4,nt,nt,-5.3%,-9.3
CC1CCN(C(=O)c2[nH]cnc2C(=O)NC2CCN(C(=O)OC(C)(C)C)CC2)CC1,?,-11.7,nt,nt,-5.3%,-12.4
Cc1nc(Nc2nc(-c3ccccc3)cc(=O)[nH]2)nc2ccccc12,20.6µM*,-64.5*,nt,nt,16.4µM*,-3.3
Cc1csc2ncnc(NC3CCN(Cc4ccccc4)CC3)c12,1.03µM*,?,2.82µM*,2.51µM*,0.651µM*,-9.0
O=C(COc1ccc2ccccc2c1Br)Nc1ccncc1,10.3µM*,-0.8,?,?,7.31µM*,-7.5
Cc1ccc(CNc2nc(C)cs2)cc1,-2.8%,-58.0*,-9.5%,?,-28.1%,5.2
CCOc1cc2c(cc1NC(=O)CCc1ccco1)OC(C)C2 (stereo not drawn),nt,nt,nt,nt,nt,0.5
O=CN1CCN(C(=O)c2cc(-c3cccs3)nc3ccccc23)CC1,nt,nt,nt,nt,nt,10.5
Cn1c2ccccc2c(=O)c2ccc(C#Cc3ccccn3)cc21,?,-17.0,15.8µM*,11.2µM*,?,-1.2
CC(=O)N1c2nc(-c3ccco3)nn2C2(CCCCC2)[C@@H]2CCCC[C@@H]21,?,nt,nt,nt,?,2.2
O=C(NCc1ccccc1Cl)C1CCCN(c2ncnc3c2nc2n3CCCCC2)C1 (stereo not drawn),?,-19.6,-5.1%,?,?,1.2
CCN1CCN(c2cc(C)c3cc(NC(=S)NCCCN4CCc5ccccc5C4)ccc3n2)CC1,?,-22.8,-21.2%,?,14.6µM*,1.2
O=C(NCc1ccncc1)C(=O)Nc1nc(C23CC4CC(CC(C4)C2)C3)cs1,20.6µM*,0.0,-22.4%,-6.2%[10 µM],20.6µM*,3.4
COc1ccc(OC)c(S(=O)(=O)N2CCC(C(=O)Nc3ccc(C)c(C)c3)CC2)c1,16.4µM*,-18.3,-11.8%,21.6%,20.6µM*,9.6
COc1ccc(NC(=O)CCCn2c(=O)c3sccc3n(Cc3ccc(C)cc3)c2=O)cc1,-25.2%,-0.9,-3.9%,?,?,-12.5
COc1cc(C(=O)NCCNc2nc3cc(C)ccc3cc2C#N)cc(OC)c1OC,?,11.0,-9.2%,?,16.4µM*,-0.3
O=C1C=C(N2CCCCC2)c2ccccc2C1=O,3.66µM*,-97.3*,nt,nt,6.51µM*,29.4
CCc1ccccc1N1CC23C=CC(O2)C(C(=O)OCC(C)C)C3C1=O (stereo not drawn),0.2%,1.5,-7.1%,2.7%,-5.9%,-1.8
Cc1ccc(/C=C/C(=O)c2ccc(C#N)cc2)s1,nt,nt,nt,nt,nt,4.5
COc1ccc(OC)c(/C(O)=C/C(=O)C(=O)Nc2cc(C)ccc2OC)c1,?,7.5,11.2µM*,3.55µM*,?,7.6
CSc1ccccc1NC(=O)CN(C)C(=O)COc1cccc2cccnc12,5.17µM*,14.4,nt,nt,3.26µM*,8.6
CN(C)C(CNC(=S)NCCc1ccccc1)c1cccs1 (stereo not drawn),nt,nt,nt,nt,nt,-2.0
Cc1c(C2(O)CCCCC2)[nH]c2ccc(C(F)(F)F)cc12,?,7.9,nt,nt,?,1.0
Nc1oc2ccccc2c(=O)c1-c1cccc2ccccc12,nt,nt,nt,nt,nt,12.1
